Screening results (PubChem)
GPR151 activ: activators of human GPR151, primary screen, cell-based, PathHunter beta-arrestin, luminescence; PathHunter beta-arrestin GPR151 cells; hit rate 1% among 650,000; AID 1508602, 2020; G-protein coupled receptor 151 (Homo sapiens), Q8TDV0; activation, % at 11.2 µM; in the data active = activation above about 4.9%
Target sequence (Q8TDV0 whole entry, looked up): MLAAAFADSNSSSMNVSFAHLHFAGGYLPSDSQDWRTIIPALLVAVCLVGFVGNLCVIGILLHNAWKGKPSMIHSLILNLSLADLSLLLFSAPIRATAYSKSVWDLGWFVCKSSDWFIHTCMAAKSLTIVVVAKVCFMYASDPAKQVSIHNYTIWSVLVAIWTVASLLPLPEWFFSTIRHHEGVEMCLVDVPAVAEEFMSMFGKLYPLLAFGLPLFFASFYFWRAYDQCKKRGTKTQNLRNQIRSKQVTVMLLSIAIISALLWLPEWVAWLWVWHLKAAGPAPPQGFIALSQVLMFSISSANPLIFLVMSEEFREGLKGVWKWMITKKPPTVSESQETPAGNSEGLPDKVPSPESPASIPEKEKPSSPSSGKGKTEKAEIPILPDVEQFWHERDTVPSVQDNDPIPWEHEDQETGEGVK
FBW7 act: FBW7 E3 ligase activators, primary screen, biochemical, AlphaScreen, human | AlphaScreen FBW7–phospho-cyclin E peptide binding, activator screen | normalized activity (activation), % at 26.1 µM | hit rate 0.13% among 650,000 | AID 1259310, 2017; in the data active = normalized activity above about 1.9%;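 also: purified mutant Fbw7 with reduced substrate affinity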
TEAD-YAP block: TEAD-YAP interaction inhibition, primary screen, TEAD-YAP interaction inhibitor project, luminescence, HEK-TIYL cells. TEAD-Gal4/YAP UAS-luciferase luminescence. inhibition, % at 9.12 µM. hit rate 1.4% among 640,000. AID 1259422, 2018; in the data active = inhibition above about 32%
MITF primary: MITF inhibitors, primary screen, biochemical, AlphaScreen, human; inhibition, % at 2.6 µM; hit rate 0.91% among 650,000; Microphthalmia-associated transcription factor (Homo sapiens), O75030; AlphaScreen MITF homodimerization, bead proximity signal; in the data active = inhibition above about 50%
GPR151 confirm: GPR151 activators, triplicate retest, confirmation, cell-based, PathHunter beta-arrestin, luminescence; activation, % at 11.2 µM; GPR151 PathHunter beta-arrestin cells, 90 min; % of EA-reagent control over plate median; 6,700 tested, under 10 active; shares compounds with GPR151 activ;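 active = mean percent activation across replicates above the confirmation screen cutoff of 4.91%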
GPR119 ag: GPR119 activators in beta-arrestin cells, counter-screen for GPR151 activator project, cell-based, PathHunter beta-arrestin, luminescence, triplicate; shares compounds with GPR151 activ; 90 min; 0 = compound-well median, 100 = enzyme-acceptor control; activation, % at 11.2 µM; hit rate 0.3% among 6,700; AID 1508611, 2020;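 active = mean percent activation in the counterscreen above 29.09%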;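 also: counterscreen on off-target GPR119 to flag nonselective hits from the GPR151 activator screen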
Each line names hits and unclear results; the compound was inactive in the other large screens (follow-up assays come after a bar, where shown). Compounds with a hit are over-represented: about 3.5% of the library has one in this group of screens.

Cc1c(C(=O)N2CCCCCC2)sc2ncn(Cc3ccccc3Cl)c(=O)c12	GPR151 activ 8.5 | GPR151 confirm inactive | GPR119 ag inactive
CCOC(=O)c1c(NC(=O)CC)sc2c1CCCC2	GPR151 activ 5.1 | GPR151 confirm inactive | GPR119 ag inactive
Clc1ccc(C2C3=C(Nc4ncnn42)c2ccccc2CCC3)cc1 (configuration not stated)	GPR151 activ 6.0 | GPR151 confirm inactive | GPR119 ag inactive
Cc1cccnc1NC(=O)/C=C/c1c(F)cccc1Cl	none
OCc1cccc(-c2cnc3ccc(NCc4cccs4)nn23)c1	none
O=c1[nH]c(Nc2ccc([N+](=O)[O-])cc2)cc2ccccc12	none
COc1cc(OC)cc(C(=O)c2c(N)sc3c2CCCC3)c1	none
O=C(COC(=O)c1cccc(-n2cnnn2)c1)NCC(=O)Nc1ccc(F)c(F)c1F	none
O=C(NCc1ccccc1)c1ccccc1NS(=O)(=O)c1cccc([N+](=O)[O-])c1	GPR151 activ 4.9 | GPR151 confirm inactive | GPR119 ag inactive
Cc1sc(NC(=O)/C=C\C(=O)O)nc1-c1ccccc1	GPR151 activ 6.9 | GPR151 confirm inactive | GPR119 ag inactive
CCN(c1ccccc1)S(=O)(=O)c1ccc(-n2cccn2)cc1	GPR151 activ 9.0 | GPR151 confirm inactive | GPR119 ag inactive
CCCS(=O)(=O)N1CCN(Cc2ccccc2[N+](=O)[O-])CC1	none
CCOc1ccc(C(=O)Nc2cccc(N3CCCCC3=O)c2)cc1OCC	none
c1ccc(N2CCN(Cc3ccccn3)CC2)cc1	none
COc1ccc(-c2cccc(C(=O)NCCN(C(C)C)C(C)C)n2)cc1	GPR151 activ 8.8 | GPR151 confirm inactive | GPR119 ag inactive
CC(Nc1ccccc1)C(=O)N1CCc2ccccc21 (configuration not stated)	none
O=C(COC(=O)c1ccco1)Nc1ccc2c(c1)OCO2	GPR151 activ 5.5 | GPR151 confirm inactive | GPR119 ag inactive
COc1cc(OC)cc(-c2nnc(SCC(=O)c3cccc([N+](=O)[O-])c3)o2)c1	GPR151 activ 7.2 | GPR151 confirm inactive | GPR119 ag inactive
COc1ccc(-c2nnc(SCC(=O)Nc3ccc(C)c(Cl)c3)nc2-c2ccc(OC)cc2)cc1	none
O=C(Nc1ccccc1Br)C1CCCN(S(=O)(=O)N2CCOCC2)C1 (configuration not stated)	none
CN(C(=O)C1CCC1)c1nnc(-c2ccc(Cl)cc2)s1	none
CCS(=O)(=O)N1CCN(Cc2ccc(OC)c(OCc3ccccc3)c2)CC1	none
CCCOc1ccc(-c2nnc(SCC(N)=O)n2-c2ccccc2)cc1	GPR151 activ 5.3 | GPR151 confirm inactive | GPR119 ag inactive
c1cc(-n2cnc3c(NCCN4CCOCC4)nc(NCCN4CCOCC4)nc32)cs1	none
Cn1c(SCC(=O)c2cccc(Br)c2)nnc1-c1ccccn1	GPR151 activ 4.9 | GPR151 confirm inactive | GPR119 ag inactive
O=C(C/C=C/c1cccc([N+](=O)[O-])c1)C1C(=O)c2ccccc2C1=O	none
Cc1onc(-c2ccccc2Cl)c1C(=O)NC(CC(=O)O)c1cccc([N+](=O)[O-])c1 (configuration not stated)	none
CC(C)CS(=O)(=O)Nc1ccc2c(c1)CCCN2S(=O)(=O)c1ccc(F)cc1	GPR151 activ 5.2 | GPR151 confirm inactive | GPR119 ag inactive
Cc1ncc(CN2CCC3(CC2)NC(=O)c2ccccc2O3)n1C	GPR151 activ 4.9 | GPR151 confirm inactive | GPR119 ag inactive
Cc1nc2ccccc2n1CC1CCN(C(=O)Nc2ccccc2)CC1	none
O=S(=O)(CCOc1ccccc1)N1CCN(c2ncccn2)CC1	GPR151 activ 6.2 | GPR151 confirm inactive | GPR119 ag inactive
COc1ccc(OC)c(S(=O)(=O)NCc2cccnc2)c1	none
O=C(COC(=O)c1cc(=O)c2ccccc2o1)Nc1ccc(Cl)c(Cl)c1	none
CCOc1cccc2cc(C(=O)c3ccccc3)c(=O)oc12	none
O=C(Nc1ccc2[nH]ncc2c1)[C@H]1CCN(C(=O)[C@@H](O)CSc2ccc(Br)cc2)C1	GPR151 activ 5.7 | GPR151 confirm inactive | GPR119 ag inactive
Clc1ccc(-n2ncc3c(NC(c4ccccc4)c4ccccc4)ncnc32)cc1	none
N#Cc1c(-c2ccc(-c3ccc(F)c(Cl)c3)o2)c(C#N)c2nc3ccccc3n2c1N	none
CCN(CC)c1ccc(/C=N\Nc2nncc(-c3ccccc3)n2)cc1	none
Cc1ccc(OCC(=O)Nc2nnc(S(=O)(=O)NCc3ccccc3)s2)cc1	GPR151 activ 8.7 | GPR151 confirm inactive | GPR119 ag inactive
Nc1ncnc(Nc2ccc(S(=O)(=O)Nc3ncccn3)cc2)c1[N+](=O)[O-]	GPR151 activ 4.9 | GPR151 confirm inactive | GPR119 ag inactive
CCc1cccc(C)c1NC(=S)NN	GPR151 activ 6.2 | GPR151 confirm inactive | GPR119 ag inactive
O=C(c1ccc2c(=O)n(CCC3=CCCCC3)c(=S)[nH]c2c1)N1CCc2ccccc21	none
Cc1cccc(C(=O)Oc2ccc(/C=N/N=C(N)N)cc2)c1	GPR151 activ 8.5, TEAD-YAP block 65 | GPR151 confirm inactive | GPR119 ag inactive
Cc1nn2cnc3sc4c(c3c2nc1=O)CCC(C(C)(C)C)C4 (configuration not stated)	GPR151 activ 7.0 | GPR151 confirm inactive | GPR119 ag inactive
Cc1ccccc1NC(=O)c1cnn2ccccc12	none
CC(=O)Nc1ccnn1C1CCN(Cc2ccc(-c3ccccc3)cc2)CC1	none
COC(=O)CC1(OC(C)=O)C(C)=CCC2C(C)(C)CCCC21C (configuration not stated)	none
O=C(COc1ccccc1)NC(=S)Nc1ccccn1	GPR151 activ 6.6 | GPR151 confirm inactive | GPR119 ag inactive
CCN(Cc1c(C(=O)OC)nnn1-c1nonc1N)c1ccccc1	GPR151 activ 5.1 | GPR151 confirm inactive | GPR119 ag inactive
O=C(c1ccccc1)N1CCCc2cc(NS(=O)(=O)Cc3ccccc3)ccc21	none
